# In PubChem BioAssay AID1159580 (chemical genetic matrix, 2015):
# The whole screen tested about 5,500 compounds, of which about 2,000 (36%) were called active. Another 18% or so got no clear call; they are omitted. The list shows a part of the results. Values without a mark were called inactive. Rule as the data show it: active = normalized growth mostly below about 0.91 (no sharp cut-off); inconclusive = no clear call, values can overlap the other calls; inactive = mostly above about 0.92.
# Assay: chemical genetic growth profiling, strain panel (AID 1159580);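 also: tested at 20 µM; growth read once vehicle control cultures reached saturation at 30 °C; 1 = growth at the plate median or of vehicle wells; lower values mean less growth of the strain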
# Settings: growth OD
smiles,measurement,setting,value
CCOP(=S)(OCC)Oc1nc(Cl)c(Cl)cc1Cl,normalized growth,"S. cerevisiae deletion strains, locus YJR075W, strain HOC1, stronger effect = lower value",0.999
same,normalized growth,"S. cerevisiae deletion strains, locus YKL009W, strain mrt4, stronger effect = lower value",1
same,normalized growth,"S. cerevisiae deletion strains, locus YKL068W, stronger effect = lower value",0.99
same,normalized growth,"S. cerevisiae deletion strains, locus YKL085W, strain MDH1 (second series), stronger effect = lower value",0.996
same,normalized growth,"S. cerevisiae deletion strains, locus YKL085W, strain MDH1, stronger effect = lower value",0.996
same,normalized growth,"S. cerevisiae deletion strains, locus YKL160W, strain elf1, stronger effect = lower value",0.974
same,normalized growth,"S. cerevisiae deletion strains, locus YKL190W, strain CNB1, stronger effect = lower value",0.996
same,normalized growth,"S. cerevisiae deletion strains, locus YKR001C, strain vps1, stronger effect = lower value",0.937
same,normalized growth,"S. cerevisiae deletion strains, locus YKR026C, strain gcn3, stronger effect = lower value",0.957
same,normalized growth,"S. cerevisiae deletion strains, locus YKR091W, strain srl3, stronger effect = lower value",0.948
same,normalized growth,"S. cerevisiae deletion strains, locus YLL001W, strain dnm1, stronger effect = lower value",0.927
same,normalized growth,"S. cerevisiae deletion strains, locus YLL026W, stronger effect = lower value",0.982
same,normalized growth,"S. cerevisiae deletion strains, locus YLL041C, strain sdh2, stronger effect = lower value",0.954
same,normalized growth,"S. cerevisiae deletion strains, locus YLR027C, strain aat2, stronger effect = lower value",0.967
same,normalized growth,"S. cerevisiae deletion strains, locus YLR039C, strain RIC1, stronger effect = lower value",0.898
same,normalized growth,"S. cerevisiae deletion strains, locus YLR058C, strain SHM2, stronger effect = lower value",0.998
same,normalized growth,"S. cerevisiae deletion strains, locus YLR102C, strain apc9, stronger effect = lower value",0.986
same,normalized growth,"S. cerevisiae deletion strains, locus YLR221C, strain rsa3, stronger effect = lower value",0.852 (active)
same,normalized growth,"S. cerevisiae deletion strains, locus YLR258W, strain gsy2, stronger effect = lower value",0.965
same,normalized growth,"S. cerevisiae deletion strains, locus YLR262C, strain YPT6 (second series), stronger effect = lower value",0.724 (active)
same,normalized growth,"S. cerevisiae deletion strains, locus YLR262C, strain YPT6, stronger effect = lower value",0.945
same,normalized growth,"S. cerevisiae deletion strains, locus YLR268W, strain sec22, stronger effect = lower value",0.986
same,normalized growth,"S. cerevisiae deletion strains, locus YLR320W, strain mms22, stronger effect = lower value",0.828 (active)
same,normalized growth,"S. cerevisiae deletion strains, locus YLR330W, strain CHS5, stronger effect = lower value",1
same,normalized growth,"S. cerevisiae deletion strains, locus YLR342W, strain FKS1 (second series), stronger effect = lower value",1.05
same,normalized growth,"S. cerevisiae deletion strains, locus YLR342W, strain FKS1, stronger effect = lower value",0.945
same,normalized growth,"S. cerevisiae deletion strains, locus YLR357W, strain rsc2, stronger effect = lower value",0.932
same,normalized growth,"S. cerevisiae deletion strains, locus YLR370C, strain arc18, stronger effect = lower value",0.981
same,normalized growth,"S. cerevisiae deletion strains, locus YLR371W, strain rom2, stronger effect = lower value",0.999
same,normalized growth,"S. cerevisiae deletion strains, locus YLR384C, strain iki3, stronger effect = lower value",0.989
same,normalized growth,"S. cerevisiae deletion strains, locus YLR418C, strain cdc73, stronger effect = lower value",0.938
same,normalized growth,"S. cerevisiae deletion strains, locus YML016C, strain PPZ1, stronger effect = lower value",1
same,normalized growth,"S. cerevisiae deletion strains, locus YML032C, strain rad52, stronger effect = lower value",0.979
same,normalized growth,"S. cerevisiae deletion strains, locus YML120C, strain ndi1, stronger effect = lower value",0.946
same,normalized growth,"S. cerevisiae deletion strains, locus YML124C, strain tub3, stronger effect = lower value",0.99
same,normalized growth,"S. cerevisiae deletion strains, locus YMR058W, strain fet3, stronger effect = lower value",0.921
same,normalized growth,"S. cerevisiae deletion strains, locus YMR078C, strain ctf18, stronger effect = lower value",0.984
same,normalized growth,"S. cerevisiae deletion strains, locus YMR125W, strain sto1, stronger effect = lower value",0.97
same,normalized growth,"S. cerevisiae deletion strains, locus YMR129W, stronger effect = lower value",0.953
same,normalized growth,"S. cerevisiae deletion strains, locus YMR205C, strain PFK2, stronger effect = lower value",0.842 (active)
same,normalized growth,"S. cerevisiae deletion strains, locus YMR223W, strain ubp8, stronger effect = lower value",0.988
same,normalized growth,"S. cerevisiae deletion strains, locus YMR231W, strain pep5, stronger effect = lower value",0.968
same,normalized growth,"S. cerevisiae deletion strains, locus YMR263W, strain SAP30, stronger effect = lower value",1.04
same,normalized growth,"S. cerevisiae deletion strains, locus YMR307W, strain GAS1, stronger effect = lower value",0.873
same,normalized growth,"S. cerevisiae deletion strains, locus YNL067W, strain RPL9B, stronger effect = lower value",1
same,normalized growth,"S. cerevisiae deletion strains, locus YNL071W, strain lat1, stronger effect = lower value",0.526 (active)
same,normalized growth,"S. cerevisiae deletion strains, locus YNL128W, strain TEP1, stronger effect = lower value",1.01
same,normalized growth,"S. cerevisiae deletion strains, locus YNL153C, strain GIM3, stronger effect = lower value",1.01
same,normalized growth,"S. cerevisiae deletion strains, locus YNL209W, strain ssb2, stronger effect = lower value",0.995
same,normalized growth,"S. cerevisiae deletion strains, locus YNL233W, strain BNI4, stronger effect = lower value",0.993
same,normalized growth,"S. cerevisiae deletion strains, locus YNL248C, strain rpa49, stronger effect = lower value",0.93
same,normalized growth,"S. cerevisiae deletion strains, locus YNL250W, strain rad50, stronger effect = lower value",0.974
same,normalized growth,"S. cerevisiae deletion strains, locus YNL271C, strain bni1, stronger effect = lower value",0.996
same,normalized growth,"S. cerevisiae deletion strains, locus YNL298W, strain CLA4, stronger effect = lower value",0.983
same,normalized growth,"S. cerevisiae deletion strains, locus YNL307C, strain MCK1, stronger effect = lower value",0.932
same,normalized growth,"S. cerevisiae deletion strains, locus YNL322C, strain KRE1 (second series), stronger effect = lower value",0.943
same,normalized growth,"S. cerevisiae deletion strains, locus YNL322C, strain KRE1, stronger effect = lower value",0.998
same,normalized growth,"S. cerevisiae deletion strains, locus YNR049C, strain mso1, stronger effect = lower value",0.959
same,normalized growth,"S. cerevisiae deletion strains, locus YNR052C, strain pop2, stronger effect = lower value",0.994
same,normalized growth,"S. cerevisiae deletion strains, locus YOL006C, strain TOP1, stronger effect = lower value",0.861
same,normalized growth,"S. cerevisiae deletion strains, locus YOL012C, strain htz1",0.789
same,normalized growth,"S. cerevisiae deletion strains, locus YOL147C, strain pex11, stronger effect = lower value",0.977
same,normalized growth,"S. cerevisiae deletion strains, locus YOR001W, strain rrp6, stronger effect = lower value",0.986
same,normalized growth,"S. cerevisiae deletion strains, locus YOR061W, strain CKA2, stronger effect = lower value",0.998
same,normalized growth,"S. cerevisiae deletion strains, locus YOR069W, strain VPS5, stronger effect = lower value",0.997
same,normalized growth,"S. cerevisiae deletion strains, locus YOR070C, strain gyp1, stronger effect = lower value",0.982
same,normalized growth,"S. cerevisiae deletion strains, locus YOR080W, strain dia2, stronger effect = lower value",1
same,normalized growth,"S. cerevisiae deletion strains, locus YOR083W, strain WHI5, stronger effect = lower value",0.923
same,normalized growth,"S. cerevisiae deletion strains, locus YOR106W, strain vam3, stronger effect = lower value",0.844 (active)
same,normalized growth,"S. cerevisiae deletion strains, locus YOR136W, strain idh2, stronger effect = lower value",0.992
same,normalized growth,"S. cerevisiae deletion strains, locus YOR144C, strain elg1, stronger effect = lower value",0.987
same,normalized growth,"S. cerevisiae deletion strains, locus YOR184W, strain ser1, stronger effect = lower value",0.99
same,normalized growth,"S. cerevisiae deletion strains, locus YOR265W, strain rbl2, stronger effect = lower value",0.976
same,normalized growth,"S. cerevisiae deletion strains, locus YOR270C, strain vph1, stronger effect = lower value",0.441 (active)
same,normalized growth,"S. cerevisiae deletion strains, locus YOR290C, strain snf2, stronger effect = lower value",0.941
same,normalized growth,"S. cerevisiae deletion strains, locus YOR316C, strain cot1, stronger effect = lower value",0.991
same,normalized growth,"S. cerevisiae deletion strains, locus YPL051W, strain arl3, stronger effect = lower value",0.974
same,normalized growth,"S. cerevisiae deletion strains, locus YPL055C, strain LGE1, stronger effect = lower value",1.04
same,normalized growth,"S. cerevisiae deletion strains, locus YPL078C, strain atp4, stronger effect = lower value",0.97
same,normalized growth,"S. cerevisiae deletion strains, locus YPL106C, strain sse1, stronger effect = lower value",0.933
same,normalized growth,"S. cerevisiae deletion strains, locus YPL240C, strain hsp82, stronger effect = lower value",0.979
same,normalized growth,"S. cerevisiae deletion strains, locus YPL241C, strain CIN2, stronger effect = lower value",1
same,normalized growth,"S. cerevisiae deletion strains, locus YPR119W, strain clb2, stronger effect = lower value",0.974
same,normalized growth,"S. cerevisiae deletion strains, locus YPR141C, strain kar3, stronger effect = lower value",0.986
same,normalized growth,"S. cerevisiae deletion strains, locus YPR163C, strain tif3, stronger effect = lower value",1.02
same,normalized growth,"S. cerevisiae deletion strains, locus YPR167C, strain met16, stronger effect = lower value",0.99
same,normalized growth,"S. cerevisiae deletion strains, strain wtn01, stronger effect = lower value",0.991
same,normalized growth,"S. cerevisiae strains, strain wild type, stronger effect = lower value",0.995
